Data: PubChem BioAssay AID526 (National Center for Advancing Translational Sciences (NCATS), 2006)
Out of some 67,000 compounds screened, fewer than 10 were called active. The call rests on the fitted dose curve; in most records, active means well fitted activation curve with a large enough effect (not every such curve was filed as active); inconclusive means small, poorly fitted or top-dose-only effect, or another doubt; inactive means no such curve, though single readings can be large or run the other way. Not all results are given here.

Experiment: Ubiquitin-GFP Assay
Conditions: Ubiquitin-GFP reporter cells, proteasome inhibition, GFP fluorescence, untreated = 0%, 10 µM MG-132 = 100%; series mostly up to 45.9 µM; activation (GFP accumulation): at the top concentration
Excerpt: NIH Chemical Genomics Center [NCGC]
NIH Molecular Libraries Screening Centers Network [MLSCN]
The ubiquitin-proteasome pathway is present within all eukaryotic cells and plays roles in normal cellular functions and disease-related dysfunction. Proteins are tagged with a poly-ubiquitin chain that targets them for the proteasome, a multimeric protease, that degrades the protein into peptides and free ubiquitin. The proteasome has a key role in regulating cell cycle and growth and is known to control the levels of cyclins and CDK inhibitors as well as tumor suppressor proteins. Additionally, the activation of NF- B is controlled by ubiquitin-labeling and degradation of the inhibitory protein I B . […] With this in mind, proteasome inhibitors such as MG-132 and PS-341 have been used to inhibit tumor cell growth.
A cellular assay for ubiquitin-proteasome function was used to find chemical probes of this pathway. The assay used an ubiquitin-GFP construct expressed in U2OS cells (BioImage). Under basal conditions little GFP can be detected as it is degraded by the proteasome. However, treatment of the cells with a proteasome inhibitor such as MG-132 results in a rise in GFP levels that can be detected in as little as four hours. We used the Acumen-Explorer laser plate cytometer having a 488 nm laser as an excitation light source to detect the GFP. Compounds were screened in 1536-well plates using qHTS with a concentration-titration series range that varied from 46 uM to 2.9 nM.
NCGC Assay Protocol Summary:
Cells (U20S ps 2042) expressing ubiquitin (G76V-GFP) were maintained in DMEM with Glutamax-1 and high glucose, 10% FBS, 1% (v/v) penicillin-streptomycin, 0.5 mg/mL Geneticin (G418). The cells were seeded in 1536-well plates using a solenoid-based dispenser at 700 cells/5ul in DMEM medium with Glutamax-1 and high glucose containing 0.5% FBS, w/o phenol red, 25 mM HEPES. The plates were incubated at 37 °C/5% CO2 overnight. Then 23 nl of MG-132 in DMSO was added to the control wells at a final concentration of 10 uM. Next, 23 nL of library compounds in DMSO were added to the sample wells. The plates were incubated for 4 hrs at 37 °C/5% CO2. Following this incubation the plates were read on the Acumen using a cell object definition of 15 to 100 um in width and depth and a window of Total Intensity of between 77,200 and 2,720,000 FLU to enumerate GFP-expressing cells.
The %Activity was determined from the basal and MG-132 treated control wells. %Activity was determined by normalizing to the difference in signal between basal cells (0% Activity) and cells incubated with 10 uM of the proteasome inhibitor MG-132 (100% Activity). Concentration-response curves were fitted to the signals arising from the GFP fluorescence.
Assay Protocol Summary Table
Sequence Parameter Value Description
2. Time O/N 37C incubation
4. Compound 23 nL Libraries (46 uM to 2.9 nM)
5. Time 4 hr 37C incubation
6. Detector Acumen Total Intensity, GFP fluorescence (488 ex/515 em)
Keywords: NIH Roadmap, MLSCN, MLI, MLSMR, BioImage, proteasome, ubiquitin-GFP, qHTS, NCGC

Activation (GFP accumulation), inactive:
CCS(=O)(=O)N1CCCC(C(=O)NCCCN(C)Cc2ccccc2)C1 (stereo not drawn) -17.9%
COC(=O)C1(S(=O)(=O)C2(C(=O)OC)CCCC2)CCCC1 -3.95%
CC(C)[C@H](CO)Nc1nc(Nc2cc(N)cc(Cl)c2)c2ncn(C(C)C)c2n1 4.86%
O=c1cc(-c2ccc(O)c(O)c2)oc2cccc(O)c12 -3.85%
CC(C)NC[C@H](O)c1ccc2ccccc2c1
CCOC(=O)c1sc(NC(=O)CSc2nnc(-c3ccco3)o2)c(C(=O)OCC)c1C 0.862%
CN1CCN(Cc2nc3c(c(=O)n(C)c(=O)n3C)n2Cc2cccc3ccccc23)CC1 7.76%
O=C(O)[C@@H](S)[C@H](S)C(=O)O 4.35% [at 9.17 µM]
COC(=O)c1ccc(NC(=O)C(C)N2C(=O)c3ccccc3C2=O)cc1 (stereo not drawn) 18%
CC(=O)N1CCC2(CC1)CCN(c1ccncc1)CC2 -6.67%
COCCn1c(=O)c(-c2ccc(OC)cc2)nc2cnc(Oc3cccc(Cl)c3)nc21 1.07%
Cc1cccc(OCc2nnc(SCn3nnc4ccccc4c3=O)o2)c1 5.55%
Fc1cccc(/C=N\N=C/c2cccc(F)c2)c1 0.0487%
COc1ccc(CNc2ncnc3ccc(-c4cccnc4)cc23)c(OC)c1 2.78%
CC(C)(C)Nc1c(N)c(=O)oc2ccccc12 -4.55% [at 9.17 µM]
COc1ccccc1N1CCN(C[C@@H]2CN3C(=O)N(C)c4ccccc4C3=N2)CC1 1.28%
CC[C@]1(C)CC(=O)NC1=O
Cc1cc(=O)[nH]c(SCc2cc(Cl)ccc2OC(F)F)n1 -2.36%
COc1ccc(NC(C)=O)cc1NC(=O)CN1CCN(C2c3ccccc3-c3ccccc32)CC1 6.87%
COCC(=O)Nc1nnc(COc2ccccc2)s1 2.01%
O=C(O)Cc1ccc(-c2ccccc2)cc1 -6.38% [at 20.5 µM]
CCCS(=O)(=O)N1CCN(C(=O)c2cccs2)CC1 5.32%
CC1=C(C(=O)OC2CCCCC2)C(c2cccnc2)n2ncnc2N1 (stereo not drawn) 0%
C1=C(N2CCOCC2)/C(=C/c2nc3ccccc3[nH]2)CC1 -10.8% [at 9.17 µM]
O=C(CSc1nnc(-c2cccnc2)n1Cc1ccco1)c1ccc(Cl)cc1 -0.562%
CC(C)(CSc1nncn1/N=C/c1ccco1)NS(=O)(=O)c1ccc(Cl)cc1 -1.69%
CCC(c1nnnn1Cc1ccco1)N(CCc1ccccc1)Cc1cc2cccc(C)c2[nH]c1=O (stereo not drawn) 0.917%
CC(C(=O)O)N1C(=O)c2cccc3cccc1c23 (stereo not drawn) -5.36%
CC[N+](C)(CC)CCC[n+]1c(-c2ccccc2)c2cc(N)ccc2c2ccc(N)cc21 17.1% [at 20.5 µM]
CC1(C)S[C@@H]2[C@@H](NC(=O)[C@@H](N)c3ccccc3)C(=O)N2[C@H]1C(=O)O 0%
Cc1ccc(CNC(=O)C2CC(=O)N(C3CCCCCCC3)C2)cc1 (stereo not drawn) -1.72%
COc1ccccc1-n1nnnc1S(=O)(=O)Cc1ccc(Cl)cc1 -7.5%
Cc1nc(N2CCN(c3ncccn3)CC2)c2oc3ccccc3c2n1 1.72%
CSc1ccc(S(=O)(=O)Nc2cccc(F)c2)cc1 -0.229%
O=C(NCc1cccs1)C1CCN(S(=O)(=O)c2ccc3c(c2)OCCO3)CC1 -1.96%
O=S(=O)(O)c1ccc(O)c2ncccc12.O=S(=O)(O)c1ccc(O)c2ncccc12.[Zn] 2.9% [at 9.17 µM]
CN(C)c1ccc(CNC23CN4CN(CN(C4)C2)C3)cc1 -1.33%
CCCn1c(C(O)c2cc(OC)ccc2OC)nc2ccccc21 (stereo not drawn) -12.9%
Cc1cc(=O)n2nc(N3CCCC(C(=O)N4CCN(C)CC4)C3)sc2n1 (stereo not drawn) -0.855%
CN(C)C(=O)/N=N\C(=O)N(C)C 0.779%
CCCC(CCC(=O)OC)(C(=O)OCC)c1csc(N)n1 (stereo not drawn) -4.11%
O=C(CSC1=NCCS1)Nc1nc(-c2ccccc2)cs1 -15.6%
COc1ccc(OC)c(C(=O)CSc2nnc(-c3cccs3)o2)c1 0%
Cc1ccc2cccc(O)c2[n+]1[O-] -6.52%
COc1ccc(OC)c(NC(=O)CSc2nc3cccnc3n2C)c1 -1.06%
CCCCC(=O)Nc1ccc(C(=O)NCCCn2ccnc2)cc1 -2.04%
CN1[C@H]2CC(OC(=O)[C@@H](CO)c3ccccc3)C[C@H]1[C@H]1O[C@H]12 (stereo partly drawn) 0.807% [at 20.5 µM]
Nc1ccc2c3c(cccc13)C(=O)NC2=O -1.64%
Cc1ccc(Cn2ccc(NC(=O)C3C4CCC(C4)C3C(=O)O)n2)cc1 (stereo not drawn) 13.5%
Cc1cccc(N2CCN(Cc3c(C)n(C)n(-c4ccccc4)c3=O)CC2)c1C -18.2% [at 9.17 µM]
Cc1onc(-c2ccccc2Cl)c1C(=O)NCCn1ccc2ccccc21 16%
CCOC(=O)c1cc(-c2ccc(Cl)s2)nc2c1c(C)nn2C -2.17%
COc1nc(NCc2ccc(Cl)cc2)nc(OC)n1 -9.93% [at 9.17 µM]
COc1ccc(-c2cc(C(F)(F)F)nc(SCCC(=O)NCc3ccco3)n2)cc1 -4.87%
COC(=O)C(C)Sc1ccc2nnc(-c3cccc(F)c3)n2n1 (stereo not drawn) 11.7%
CCNc1ncc2nc(CCc3ccccc3)c(=O)n(-c3ccc(OC)cc3)c2n1 -0.0408%
Cc1nnc(C)n1/N=C/c1ccc(C(C)C)cc1 1.85%
O=C(CN1CCN(C2CCCCC2)CC1)Nc1ccccc1N1CCCCC1 -0.833%
CS(=O)(=O)N1CCC2(CCN(c3ccncc3)CC2)CC1 -4.81%
COc1ccccc1NC(=O)CSc1nnc(Cc2cccn2C)n1-c1ccc(F)cc1 6.14%
CNC(=O)CN1C(=O)c2ccccc2S1(=O)=O 12.9%
Oc1c(CN2CCOCC2)ccc(CN2CCOCC2)c1O -4.99% [at 9.17 µM]
Cc1cc(C)c2nc3c(c([C@H](O)[C@@H]4CCCCN4)c2c1)CC/C3=C/c1ccc(Cl)cc1 1.75% [at 9.17 µM]
O=C(Nc1c[nH]c(=O)[nH]c1=O)Oc1ccccc1 7.84% [at 9.17 µM]
CC(=O)Nc1nc(C)c(Cc2ccccc2)c(=O)[nH]1 -8.77%
O=C(NC(c1ccccc1)c1ccccc1)N1CCN(CCO)CC1 -0.276%
O=C(c1cnccn1)N1CCC2(CCN(Cc3cc(C(F)(F)F)cc(C(F)(F)F)c3)CC2)CC1 -15.1%
CC1(C)NC(=O)N(CCOc2cccc(Oc3ccccc3)c2)C1=O 15%
